Screening data deposited in PubChem by several laboratories.
Sa RN4220 lethal = growth inhibition of S. aureus RN4220, primary screen, OD600; AID 1259311, 2017; actives 0.33% (n = 330,000); 16 h; inhibition, % (test concentration not listed); in the data active = inhibition above about 85%;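 note: plate controls were untreated cells for no effect and reference antibiotic for full effect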
DUSP3 inh = VHR1 phosphatase inhibitors, primary screen, biochemical, absorbance, uHTS | actives 0.52% (n = 290,000) | inhibition, % at 13.3 µM | AID 1654, 2009 | recombinant VHR phosphatase, pNPP absorbance; in the data active = inhibition above about 50%
Target sequence (P51452 whole entry, looked up): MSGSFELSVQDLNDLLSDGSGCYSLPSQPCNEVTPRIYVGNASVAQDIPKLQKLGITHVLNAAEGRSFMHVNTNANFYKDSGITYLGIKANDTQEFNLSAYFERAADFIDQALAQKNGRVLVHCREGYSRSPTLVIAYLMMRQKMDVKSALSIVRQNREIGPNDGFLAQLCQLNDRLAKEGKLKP
Sa ugtP lethal = growth inhibition of ugtP-null S. aureus, primary screen, RN4220 ugtP deletion, OD600; 16 h; growth inhibition, % (no concentration beside the values); actives 0.54% (n = 330,000); in the data active = growth inhibition above about 68%;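 note: plate controls were untreated wells for no effect and antibiotic for full effect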
PrPC TRFRET = inhibitors of human cell surface prion protein PrPC, primary screen, cell-based, TR-FRET; TR-FRET read-out; AID 720596, 2013; Major prion protein (Homo sapiens), P04156; actives 0.43% (n = 370,000); inhibition, % at 13.8 µM; in the data active = inhibition above about 24%; note: 0% = median of the test wells and 100% = reference compound wells
PfHsp40 yeast = rescue of yeast from PfHsp40 toxicity, primary screen, S. cerevisiae, ATP luminescence. S. cerevisiae expressing PfHsp40, growth rescue. growth rescue, % at 12.5 µM. actives 0.68% (n = 340,000); in the data active = growth rescue above about 28%, passing the limit was not always enough; inconclusive = no clear call, values can overlap the other calls;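 note: yeast W303a lacking pdr1 and pdr3 grown in galactose medium; growth measured after three days at 30 °C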
Numbers without * were called inactive; ? = inconclusive; / = not tested or not shown. Shown are actives, neighbours in structure and some others; about 1.8% of the full set was active somewhere.

SMILES	Sa RN4220 lethal	DUSP3 inh	Sa ugtP lethal	PrPC TRFRET	PfHsp40 yeast
CCS(=O)(=O)N1Cc2ccccc2CC1C(=O)NC(C)C12CC3CC(CC(C3)C1)C2 (centres undefined)	12	2	-6	31*	7
Cc1ccc2nc(-c3ccc(CN4CCC5(CC4)CNc4ccccc45)cc3)c(-c3ccccc3)nc2c1	/	/	/	6	/
O=c1[nH]c(-c2ccccc2)cn1C1CCN(Cc2ccc(-c3nc4ccc(Br)cc4nc3-c3ccccc3)cc2)CC1	/	/	/	31*	/
FC(F)(F)c1cccc(Cn2c3[n+](c4ccc(C(F)(F)F)cc42)CCCCC3)c1	6	18	2	5	1
C#CCOCCOCCOCCNc1nc(N2CCN(C(=O)C(CCCCN)n3cc(C(N)CC(C)C)nn3)CC2)nc(N2CCN(C(=O)C(CCC(=O)O)n3cc(C(N)C(C)CC)nn3)CC2)n1 (centres undefined)	4	/	3	/	/
Oc1c(C(Nc2cccc(C(F)(F)F)c2)c2ccncc2)ccc2cccnc12 (centres undefined)	10	9	15	10	381*
O=[N+]([O-])c1ccc(O)c(-c2cc(C(F)(F)F)nc(-c3ccccc3)n2)c1	100*	6	99*	3	-1
O=C(/C=C/Nc1ccccc1)c1ccc(Cl)cc1Cl	3	-4	-7	10	0
O=C1C2C3C=CC(CC3)C2C(=O)N1c1ccccc1 (centres undefined)	3	-16	4	-4	-2
Clc1ccc(COC(Cn2ccnc2)c2ccc(Cl)cc2Cl)cc1 (centres undefined)	/	-3	/	13	93*
COc1ccc(NC(=S)NCCC(c2ccccc2)c2ccccc2)c(OC)c1	-5	1	27	9	39*
O=C(CC(c1ccccc1)c1ccccc1)Nc1ccc(Cl)cn1	/	23	/	29*	6
CCOc1ccc(CCNC(=O)c2ccc(CS(=O)Cc3cccc(Cl)c3)o2)cc1 (centres undefined)	-6	-20	96*	0	1
O=C(NN=Cc1ccc([N+](=O)[O-])o1)C1CC1	20	/	22	/	/
O=S1(=O)CCOC2Cc3ccccc3C2N1Cc1ccccc1F (centres undefined)	13	/	14	/	/
O=C(c1ccccc1)c1c2c(cc3sc4ccccc4[n+]13)-c1cccc3cccc-2c13	100*	12	100*	-6	119*
O=C(CS(=O)(=O)c1ccccc1)Nc1ccc(Cl)cn1	6	1	8	-3	0
COC(=O)c1cccc(C23CC4(C2)C(CN(Cc2cccnc2)C4c2ccccc2)C3c2ccccc2)c1 (centres undefined)	-1	/	5	/	/
COc1ccc(C(=O)NNC(=O)CSc2ccccc2)cc1	2	17	5	4	0
c1ccc(C[n+]2csc3ccccc32)cc1	6	37	77	9	-1
N#Cc1c(-c2ccccc2)nc(SCC(=O)Nc2ccccc2F)[nH]c1=O	4	-14	3	15	-1
COc1cc(/C=C/c2nc3ccccc3c(=O)[nH]2)cc(Cl)c1O	-1	58*	-11	4	0
CC(C)CC1COCCS(=O)(=O)N1Cc1cccc(Cl)c1 (centres undefined)	3	/	-3	/	/
C=CC[C@@H](CC(=O)NCCO)C(=O)N[C@H](COC(=O)[C@@H](CC=C)Cc1ccc(F)cc1)Cc1c[nH]c2ccccc12	6	/	-13	-1	1
Oc1c(C(Nc2nc3ccccc3s2)c2ccco2)ccc2cccnc12 (centres undefined)	23	-12	-14	25*	-1
SMILES	Sa RN4220 lethal	DUSP3 inh	Sa ugtP lethal	PrPC TRFRET	PfHsp40 yeast
COc1ccc(NC(=O)Nc2ccc3c(c2)C(=O)N(C(C)CO)CC(C)C(CN(C)S(=O)(=O)c2cccs2)O3)cc1 (centres undefined)	7	/	-8	/	/
C=CCC[C@@H](Cc1ccc(F)cc1)C(=O)OC[C@H](Cc1c[nH]c2ccccc12)NC(=O)[C@@H](CC=C)CC(=O)NCCO	/	/	/	-2	33*
O=C(NC1CCCCC1)N(Cc1nc2ccccc2c(=O)[nH]1)C1CCCCC1	0	8	-1	4	0
COc1ccc(/C=N/Nc2cc(C)nc(-n3nc(C)cc3C)n2)c(OC)c1	/	4	/	10	178*
Cc1cccc(C)c1OC(=O)C(c1ccccc1)c1ccccc1	0	2	96*	-8	-2
Cn1cc(C=Nn2cnc3sc4c(c3c2=O)CCCC4)c2ccccc21	2	/	-19	/	/
O=C(CN1CCN(Cc2ccc(Cl)cc2)CC1)NN=Cc1c[nH]c2ccccc12	5	/	3	/	/
NC(=O)C[n+]1ccc(C=NO)cc1	8	/	-3	/	/
COc1ccc2c(c1)OCC1C2N2C(=O)CN(Cc3ccc(Cl)cc3)C(=O)[C@@]2(C)C1c1ccccc1 (some centres undefined)	-1	/	-17	/	/
O=C(Cn1ncc2c([nH]c3ccccc32)c1=O)Nc1cccnc1	1	-32	4	8	0
CCOC(=S)SCC(=O)Nc1nc(-c2ccc(Br)cc2)cs1	-13	17	99*	-8	0
CCOC1c2c(ccc3ccc(=O)oc23)OC(C)(C)C1O (centres undefined)	3	/	-11	/	/
Cc1ccc(S(=O)(=O)N2CCC[C@H]2C(=O)NC2CCCCC2)cc1	3	/	2	-8	-2
COc1ccccc1N(CCC#N)C(=O)CSc1nnc2ccccn12	0	/	3	5	-1
CS(=O)(=O)N(CCC(=O)O)Cc1ccccc1	-1	15	3	-5	77*
Oc1c(Cl)cccc1Cc1cc(Cl)cc(Cl)c1O	100*	/	100*	-5	406*
COC(=O)c1cc(N=CC2=C(O)CC(C)(C)CC2=O)cc(C(=O)OC)c1	3	3	-5	3	0
CCCCCCCCn1ccc(=N)cc1	4	1	14	7	0
Cc1cc(N=C/C=C2\N(C)c3ccccc3C2(C)C)n(CCC#N)n1	6	/	-7	/	/
Clc1ccc(C2=NCCN2)cc1	4	1	4	-9	221*
Cc1cccc(C2CC(c3ccccc3)Nc3nc(N)nn32)c1 (centres undefined)	3	2	8	4	48*
O=C(CSc1nc2ccccc2[nH]1)Nc1nc(-c2cccc(Br)c2)cs1	99*	13	99*	22	-1
NC(=O)c1cc2c3ccccc3ccn2c1-c1ccccc1	8	64*	2	-5	0
CC(C(=O)NN=Cc1ccc(N(C)C)c(Br)c1)N(c1ccccc1)S(C)(=O)=O (centres undefined)	-2	/	0	/	/
COC(=O)C1(O)CC(C(C)C)=NN1C(=O)c1ccccc1 (centres undefined)	3	-8	5	2	45*
O=C(NCc1ccccc1F)C1CCCN1S(=O)(=O)c1ccc(F)cc1 (centres undefined)	-2	59*	5	4	1
CCC(C)(C)c1ccc(OCCCC[n+]2ccccc2)c(C(C)(C)CC)c1	101*	23	100*	12	-1
COc1ccccc1N1CCN(C2CCCN(C(=O)CCn3cncn3)C2)CC1 (centres undefined)	-2	57*	1	-11	1
